Bioassay records (PubChem)
Hits are enriched below; roughly 3% of the tested compounds scored in any of these assays.
KDM5B inh: inhibitors of human KDM5B histone demethylase | KDM5B demethylase, FDH-coupled NADH fluorescence (FDH is formaldehyde dehydrogenase) | hit rate 2.6% among 220,000 | Q9UGL1 | Potency, µM (doses to about 57.7 µM), actives largely listed as inhibitors; further: potency means the concentration at half of the fitted maximal effect; 0% is about no effect; nearly all actives have a fitted effect of over 70% in size
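Measured: NADH fluorescence change, 30 min, RT. System: KDM5BΔAP 200 nM final, H3K4me3 peptide, α-KG, Fe(II), ascorbate, NAD⁺ plus FDH, pH 7.5 HEPES. Compounds: titrated, 10 min pre-incubation with enzyme.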
HEK293 viab: counter-screen for SNCA expression inhibitors: cell viability; Potency, µM (highest dose often 57.1 µM), without a hit: top-dose activity change, negative = cytotoxicity, most hits filed as cytotoxic; hit rate 0.12% among 150,000; HEK-293-SNCA-luc viability, GF-AFC fluorescence, 24 h; AID 1671193;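 further: potency means the concentration at half of the fitted maximal effect; 0% = DMSO-treated cells and -100% = medium-only wells without cells; nearly all actives have a fitted effect of over 30% in size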
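Cytotoxicity counterscreen: after 24 h compound treatment of genome-edited SNCA-luciferase HEK-293 cells, live-cell protease substrate GF-AFC read by fluorescence after 30 min; activity scaled between DMSO (0%) and medium-only (-100%), curves Hill-fitted.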
SNCA expr inh: reduces expression of the alpha-synuclein gene | HEK-293 SNCA-luciferase knock-in, luminescence, 24 h | Potency, µM (series often up to 57.2 µM), for the others: top-dose activity change, negative = inhibition, usual class: inhibitors | hit rate 0.17% among 140,000 | AID 1671194;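 further: potency means the concentration at half of the fitted maximal effect; plate controls were DMSO cells for no effect and cell-free wells for full effect; nearly all actives have a fitted effect of over 45% in size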
IP6K1 inh: IP6K1 kinase inhibition | hit rate 0.81% among 140,000 | activity change, % (series mostly up to about 58 µM) | IP6K1 kinase, ADP-Glo luminescence, 2 h; hits give low values | Q92551 | AID 1645851; in the data active means activity change below about -25%; further: on the % scale 0 is the no-effect control and ±100 the full control effect
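ADP-Glo luminescence measures ADP made by human IP6K1 during a 2 h RT reaction with ATP/IP6 (mix at 1.3 mM/130 uM); top library doses 57.5 and 19.1 uM final.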
IP6K1 inh cnf: human IP6K1 inhibition, confirmatory. shares compounds with IP6K1 inh. recombinant IP6K1 kinase, ADP-Glo luminescence, 2 h. Potency, µM (doses to about 49 µM), inactives show at the highest dose activity change, negative = inhibition, hits mostly inhibitors. hit rate 13% among 1,200; further: potency means the concentration at half of the fitted maximal effect; on the % scale 0 is the no-effect control and ±100 the full control effect; nearly all actives have a fitted effect of over 65% in size
The depositor's hits bear a star; i = inactive; ? = inconclusive; nt = no result given; [ ] = another dose, or the depositor's remark. Unless noted, the call rests on the fitted dose curve; in most records, active means well fitted curve in the direction sought with a large enough effect; inconclusive means small, poorly fitted or top-dose-only effect, or another doubt; inactive means no such curve, though single readings can be large; an effect the other way counts as inactive or inconclusive.

SMILES	KDM5B inh	HEK293 viab	SNCA expr inh	IP6K1 inh	IP6K1 inh cnf
N#Cc1cccc(NC(=O)c2nn(Cc3ccccc3)c(=O)c3ccccc23)c1	i	nt	nt	nt	nt
O=C(NC[C@@H]1CCCN1)C1CCN(c2nc(-c3ccccc3)nc3c2CCC3)CC1	i	-29%	-23%	18	nt
CCCC(=O)Nc1ccccc1NC(=O)c1ccc(C(C)(C)C)cc1	i	nt	nt	nt	nt
CC(C)N(CCC(=O)c1ccc2ccccc2c1)Cc1ccccc1	nt	?	8%	-12	9.2µM*
CC(C)(C)OC(=O)N1CCC(c2c(C(=O)NCCc3ccccc3)cnn2-c2ccc(F)cc2)CC1	i	-16%	?	-26*	20%
C#CCNC(=O)c1nc(-c2cccc(F)c2)c2cnccn12	35µM*	9%[87.6 µM]	-2%[87.6 µM]	0	nt
Cn1c(=O)c2c(n3c4ccccc4nc13)NC(=O)CC2c1ccccc1F (stereo not drawn)	?	4%	19%	-28*	-20%
CN1CCC(N[C@H]2[C@H](O)[C@H](O)C[C@@H]2c2ccc(N3CCOCC3)nc2)CC1	32µM*	8%[87.6 µM]	15%[87.6 µM]	1	nt
CCn1cc(-c2ccc(F)cc2)cc1C(=O)NCc1cccnc1	i	-1%	5%	22	nt
CCOC(=O)c1cnc2c(C)cc(C)cc2c1Nc1cccc(C(=O)O)c1	i	-11%	40%	-26*	?
CCc1cccc(NC(=O)c2cc3c(=O)n(Cc4ccccc4)ccc3nc2C)c1	?	7%	-6%	-27*	31%
O=C(Nc1ccc(N2CCOCC2)c(C(=O)O)c1)c1ccc(Br)cc1	?	7%	34%	-33*	?
CC(C)Oc1cccc(-c2nnc(CCC(=O)NCCc3cccs3)c(=O)[nH]2)c1	i	9%	0%	-27*	?
CC1(C(=O)Nc2ccc(F)c(Cl)c2)COCc2cnc(Nc3ccccc3)nc21 (stereo not drawn)	?	12%[87.6 µM]	?	9	nt
COc1cc(Br)c(/C=C(/C#N)C(=O)C(C)(C)C)cc1OC	i	nt	nt	nt	nt
O=[S+]([O-])(NC1CCCN(c2ccc3nnc(C4CC4)n3n2)C1)c1cccc(C(F)(F)F)c1 (stereo not drawn)	nt	nt	nt	11	nt
COc1ccc(Nc2cc(C(=O)NCc3ccccc3)c3ccccc3n2)cc1	i	-1%	-5%	-44*	-10%
CCCN1C(C(=O)c2ccccc2)=C(OC(=O)COc2ccccc2)c2ccccc2S1(=O)=O	?	?	?	-28*	?
CCCN(C(=O)Cn1ncc2c([nH]c3ccccc32)c1=O)c1ccc(F)cc1	i	14%	-29%	-37*	-16%
O=C(O)CCCNc1cc(N2CCN(C3CCCCC3)CC2)c2noc3c2c1C(=O)c1ccccc1-3	?	?	?	-34*	?
COc1cc2nc(-c3cc(F)ccc3O)nc(N[C@@H]3CNC[C@H]3C(C)(C)O)c2cc1OC	nt	?	nt	-62*	3.3µM*
COc1nccnc1NC1CCN(C(=O)c2cccs2)CC1	25µM*	3%	3%	12	nt
COc1cccc(C(=O)N2CC(=O)Nc3ccc(C)cc3C2c2ccc(F)cc2)c1OC (stereo not drawn)	i	-19%	1%	-25*	-14%
CNC(=O)[C@H]1CN(C(=O)c2ccc(SC)cc2)[C@]2(C)C(=O)N(CC3CC3)c3ccccc3[C@H]12	nt	nt	nt	0	nt
CN(C)c1ncc2c(n1)CCCC2NC(=O)CN1C(=O)NC(C)(C)C1=O (stereo not drawn)	?	-2%	18%	-7	nt
SMILES	KDM5B inh	HEK293 viab	SNCA expr inh	IP6K1 inh	IP6K1 inh cnf
CC(C)c1cc(-c2n[nH]c(=O)n2-c2ccc3c(ccn3C)c2)c(O)cc1O	nt	-25%	?	-43*	9.2µM*
Cc1ccc(C(=O)Nc2ccc(S(=O)(=O)O)c3cc(S(=O)(=O)O)cc(S(=O)(=O)O)c23)cc1NC(=O)c1cccc(NC(=O)Nc2cccc(C(=O)Nc3cc(C(=O)Nc4ccc(S(=O)(=O)O)c5cc(S(=O)(=O)O)cc(S(=O)(=O)O)c45)ccc3C)c2)c1	nt	?	15%	-95*	3.3µM*
CC1=C(C(=O)Nc2ccc(C)cc2C)C(c2cccs2)n2nc(SCc3ccccc3Cl)nc2N1 (stereo not drawn)	i	3%	18%	-26*	23%
CCC(C)c1ccc(-c2csc(NC(=O)C3CCN(C(=O)c4ccoc4)CC3)n2)cc1 (stereo not drawn)	i	nt	nt	nt	nt
CSc1ccc(CCNC(=O)Cn2nc(C)n3c(cc4sccc43)c2=O)cc1	i	7%	2%	-80*	-2%
COc1ccc(C2NC(=S)NC(C)=C2C(C)=O)c(OC)c1 (stereo not drawn)	i	nt	nt	nt	nt
CCCc1nnc(C[C@@H]2C[C@@H](C(C)C)[C@H](CNc3cccnc3)C=C2C)o1	10µM*	2%[87.6 µM]	5%[87.6 µM]	-25*	-5%
CCn1nnc2cc(C(=O)Nc3nc(-c4ccc5c(c4)CCC(=O)N5)cs3)ccc21	i	nt	nt	nt	nt
COCCN1CC(C(=O)N2CCC(O)(c3ccc(F)cc3)CC2)CCC1=O (stereo not drawn)	i	-13%	6%	-5	nt
Cc1ccc(-c2cc3nccc(-c4cc([N+](=O)[O-])ccc4O)n3n2)cc1	?	?	?	-25*	?
COc1ccccc1N1CCN(C(=O)C(OC)c2ccccc2)CC1=O (stereo not drawn)	i	-1%	?	-26*	-16%
COc1cccc2cc(C(=O)N3CCN(c4ccc(C)cc4)CC3)c(=O)oc12	i	nt	nt	nt	nt
CS(=O)(=O)Cc1cccc(C(=O)NCC(O)c2cccc(Cl)c2)c1 (stereo not drawn)	i	nt	nt	nt	nt
CCOc1ccc(NS(=O)(=O)c2ccc3nc(-c4ccccc4)[nH]c3c2)cc1	i	-3%	-21%	-22	nt
Cc1ccc(NS(=O)(=O)c2ccc(C(=O)OCC(=O)c3ccc[nH]3)cc2)cc1	i	nt	nt	nt	nt
O=C(CCc1ncc(-c2ccc(F)cc2)o1)NCCc1ccc(F)cc1	i	nt	nt	nt	nt
NC(=O)c1ccc(NC(=O)/C=C/c2ccc(Cl)c(C(F)(F)F)c2)cc1	i	nt	nt	nt	nt
COc1cc(/C=C2\C(=O)Nc3ccccc32)ccc1O	nt	nt	nt	nt	10µM*
CCc1ccc(OCc2nnc(SCc3cc(=O)c4ccccc4[nH]3)n2CC)cc1	i	nt	nt	nt	nt
COc1ccc(OCC2(C)COc3ccc(C(=O)NCCc4ccccc4)cc3N2)cc1 (stereo not drawn)	32µM*	-4%[87.6 µM]	-26%[87.6 µM]	4	nt
CCCN(CCC)CCNC(=O)c1cc2c(=O)oc3ccc(C)cc3c2s1	?	17%	-16%	-25*	-4%
O=C(O)CC1(O)C(=O)Nc2cc(Br)ccc21 (stereo not drawn)	i	nt	nt	nt	nt
Fc1cccc(CNc2nc(-c3ccccc3C(F)(F)F)nc3ccccc23)c1	nt	nt	nt	nt	-8%
c1cncc(-c2nc3ccncc3[nH]2)c1	?	4%[87.6 µM]	4%[87.6 µM]	1	nt
Cc1ccc(NC(=O)C(=O)NCC(c2ccc3c(c2)OCO3)N2CCN(C)CC2)cc1C (stereo not drawn)	i	1%	?	-27*	-10%
